# According to the supplement of paper PMC3334620:
# The full ranking holds about 33,000 sequences; the median of “E-score (-0.5 to 0.5)” is about -0.041, and the highest 2% start at about 0.37. The full list was thinned out, with the highest values kept by preference.
# Target: T1, Ecm22 (UniProt Q05958)
# T1 sequence: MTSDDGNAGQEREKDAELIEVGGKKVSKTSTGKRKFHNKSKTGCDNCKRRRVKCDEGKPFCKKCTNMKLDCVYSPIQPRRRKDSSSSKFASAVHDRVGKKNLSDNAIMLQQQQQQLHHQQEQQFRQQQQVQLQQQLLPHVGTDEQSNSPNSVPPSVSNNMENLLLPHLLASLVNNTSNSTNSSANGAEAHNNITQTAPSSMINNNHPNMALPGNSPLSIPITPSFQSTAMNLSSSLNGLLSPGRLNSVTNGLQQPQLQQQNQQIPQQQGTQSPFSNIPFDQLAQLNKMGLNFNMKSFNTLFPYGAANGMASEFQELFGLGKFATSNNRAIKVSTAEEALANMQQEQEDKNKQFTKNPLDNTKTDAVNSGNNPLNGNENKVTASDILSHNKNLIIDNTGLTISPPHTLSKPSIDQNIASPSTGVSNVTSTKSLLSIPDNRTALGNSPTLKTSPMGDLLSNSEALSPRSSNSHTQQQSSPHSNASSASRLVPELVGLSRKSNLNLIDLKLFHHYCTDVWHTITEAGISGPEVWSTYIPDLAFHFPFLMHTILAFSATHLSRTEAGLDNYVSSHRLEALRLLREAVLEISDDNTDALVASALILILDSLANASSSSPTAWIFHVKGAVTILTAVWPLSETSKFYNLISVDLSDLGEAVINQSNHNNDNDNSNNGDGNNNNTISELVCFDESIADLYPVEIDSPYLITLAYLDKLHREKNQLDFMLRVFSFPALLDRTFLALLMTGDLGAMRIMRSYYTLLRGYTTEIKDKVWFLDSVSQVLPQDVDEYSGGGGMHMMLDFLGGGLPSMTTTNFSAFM
# Experiment: PBM E-score (8-mer binding enrichment) (E-score (-0.5 to 0.5)); higher = stronger / more preferred TF binding
# Settings: protein concentration: 200 nM; construct: GST-full length
# Procedure: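 Universal 'all 10-mer' protein binding microarrays (Agilent AMADID 015681) probed with GST-tagged S. cerevisiae TFs (full-length or DBD) made by in vitro transcription/translation (PURExpress), about 100-200 nM. Bound TF was detected with fluorescent anti-GST. Each ungapped 8-mer (which stands for itself and its reverse complement) is scored by the PBM enrichment score (E-score), a modified Wilcoxon-Mann-Whitney statistic from -0.5 to +0.5, computed with the Universal PBM Analysis Suite. Scale: above 0.35 generally sequence-specific binding.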
row,Sequence,PBM E-score
1,GGCTCGTA,0.479
2,GCTTCCCC,-0.098
3,AACATCGT,0.264
4,ATGACGTG,-0.166
5,CGTTAAAA,0.287
6,CTTGCCGA,-0.0634
7,AGGAAATG,-0.11
8,CCCGTTCG,0.196
9,ATGCCATA,0.0201
10,GAGCTTAA,0.0486
11,AAAACGAA,0.277
12,AGGCCGAC,-0.106
13,GACCGTAC,0.362
14,TCGAACCA,-0.029
15,ACGGTACT,0.0921
16,ATCGTGGG,-0.0631
17,CCGCATAA,0.119
18,CCTAAACG,0.407
19,AGACATTG,-0.268
20,TCACTCGA,0.163
21,CAACGATA,0.263
22,CGCCGTAC,0.408

row,Sequence,PBM E-score
1,CATACCGC,-0.0365
2,CAATACGC,-0.0345
3,CCACAAGA,-0.185
4,CACTCGTC,0.0448
5,CGCATACG,0.385
6,AAGCATTC,-0.157
7,CGCAGAAG,0.00639
8,ATGTATAA,0.0604
9,GCTACCTA,-0.156
10,GCCCGCAC,-0.0245
11,AACGAAAA,0.364
12,CCTAAAAG,-0.201
13,AGAAGGCA,-0.166
14,ATGGGAGG,-0.116
15,CACCGTAG,0.0943
16,AAACGAAT,0.453
17,CAGGGCAA,-0.227
18,AACCGCGC,-0.0112
19,ACAGTAAT,-0.0196
20,AACGGCGA,0.381
21,CAATCGTC,-0.0527
22,AGTTTATA,0.15

row,Sequence,PBM E-score
1,CGTACAAA,0.412
2,CCGCAACG,0.377
3,CAATGACG,-0.147
4,AAAACGAT,0.257
5,GCCTAGCA,-0.213
6,ATGGACAT,-0.107
7,GATACGGC,0.32
8,GTCGTTAA,0.427
9,TAGAGCCA,-0.288
10,CCGTCTTC,-0.175
11,GAGAACGA,0.422
12,ACGTTCGC,0.157
13,CGTCGTAG,0.406
14,ATCTACCC,0.0111
15,AGATCGTA,0.389
16,AGAGAGCT,-0.169
17,TCACGTAA,0.00322
18,AGGCTTAA,-0.168
19,ACGAACCG,0.368
20,GCACGGAA,-0.094
21,CTAGCGGC,-0.29
22,AATACGCT,0.121

row,Sequence,PBM E-score
1,AACATTCT,-0.0433
2,GCACGTTA,0.0282
3,CTTTCCGC,-0.0543
4,GCCCAACC,0.0862
5,TCTGGGAA,0.00899
6,ATCATAGC,-0.0799
7,AGCTCAAC,-0.0198
8,GCTCGTAC,0.486
9,CATCGTAG,0.261
10,GAGGTTGA,-0.0744
11,ACCCCGAC,-0.0233
12,ACACGGCG,-0.0862
13,ACGACGCG,0.407
14,AGATCAGC,-0.106
15,TCGTAAAA,0.476
16,TGGGACCA,-0.27
17,CCAACCAA,-0.0915
18,ATGGTACC,-0.225
19,CCTCGTCG,0.218
20,CACCAATA,-0.0897
